“And” between values parts separate entries of the source, which are not always exact repeats. Equal entries are not always repeated. Records with an inconclusive call do not appear. Where a call stands in place of a potency, no number is given. A structure can be active in one record and inactive in another. The source made the active and inactive calls. Calls follow the shape of the full dose curve.
Potency is read from the fitted curve at half-maximal effect.

The nature of this test: Nuclear factor erythroid 2-related factor 2/antioxidant responsive element (Nrf2/ARE) small molecule agonists: luciferase reporter gene qHTS assay in human keratinocytes (AID 1919969). Also: nearly all actives have a fitted effect of over 35% in size. To be noted: KeratinoSens HaCaT ARE-luciferase, luminescence, 24 h; series mostly up to 92.4 µM. The source says:
National Center for Advancing Translational Sciences [NCATS]
Division of Preclinical Innovation [DPI]
U.S. Environmental Protection Agency [EPA]
National Institutes of Environmental Health Sciences [NIEHS]
National Toxicology Program [NTP]
U.S. Food and Drug Administration [FDA]
Oxidative stress has been implicated in the pathogenesis of a variety of diseases ranging from cancer to neurodegeneration. The antioxidant response element (ARE) signaling pathway plays an important role in the amelioration of oxidative stress. The KeratinoSens (Givaudan, Switzerland) is an in vitro test method which quantifies luciferase induction as a measure of activation of Keap1-Nrf2-antioxidationt/electrophile response element (ARE) dependant pathway in HaCaT human keratinocytes stably transfected with a selectable plasmid. The KeratinoSens assay is a cell-based assay with a reporter cell line to detect potential skin sensitizers by their ability to induce the Nrf2/ARE-response. The activation of the report gene under culture conditions can be detected by ONE-Glo Luciferase Assay System (Promega, Madison, WI). This cell line has been used to screen the Tox21 10K compound library to identify agonists that induce oxidative stress. The cytotoxicity of the Tox21 compound library against the KS-ARE cell line was tested in parallel by measuring the cell viability using CellTiter- Fluor assay system (Promega, Madison, WI) in the same wells.
HaCaT derived cell line KeratinoSens were dispensed at 1,500 cells/5uL/well in 1536-well white wall/solid bottom plates using a Multidrop Combi (ThermoFisher Scientific, Waltham, MA) dispenser. After the assay plates were incubated at 37 C/5% CO2 for 5 h, 23 nL of compounds dissolved in DMSO, positive controls or DMSO only was transferred to the assay plate by a pintool workstation (Kalypsys, San Diego, CA). The plates were incubated at 37 C/5% CO2 for 23 h, followed by addition of 1uL/well of CellTiter-Fluor reagent into the assay plates using a Flying Reagent Dispenser (Aurora Discovery, San Diego, CA) for cell viability readout that measures cytotoxicity. After 1 h incubation at 37 C/5% CO2 the fluorescence intensity was measured using a ViewLux (PerkinElmer, Shelton, CT) plate reader. Then 4uL/well of One-Glo were added using a Flying Reagent Dispenser. After the plates were incubated at room temperature for 30 min, the luminescence intensity in the assay plates was measured using ViewLux plate reader.
(Reporter assays use an easily measured gene product as a stand-in for the process of interest.)
In the case of `NCc1ccccc1`, the Potency entry was “inactive”.
The entry for `Cc1onc(-c2c(Cl)cccc2Cl)c1C(=O)N[C@@H]1C(=O)N2[C@@H]1SC(C)(C)[C@@H]2C(=O)O` is “inactive”.
For the compound `OCCN(CCO)c1nc(N2CCCCC2)c2nc(N(CCO)CCO)nc(N3CCCCC3)c2n1`, the Potency result is “inactive”.
As for `CCCCCCCCCCCCOCCOCCOCCOCCOCCOCCOCCOCCOCCO`, the Potency entry was “inactive”.
The value for `CCN(Cc1ccccc1)c1ccccc1` was “inactive”; that for `O=C(Nc1cccc([N+](=O)[O-])c1)c1cc2ccccc2cc1O` was 61.1 µM (active); that for `O=CNc1ccccc1` was “inactive”.
On to `c1ccc(OCc2ccc(CCCN3CCOCC3)cc2)cc1`, for which the Potency entry was “inactive”.
Regarding `CC(=O)/C(C)=C/C1C(C)=CCCC1(C)C` (stereo not given), the Potency entry was “inactive”.
The value for `Nc1ccc2c(c1)CN1C(=O)c3ccccc3C1=N2` was 0.13 µM (active); that for `O=C(O)[C@@H]1CSCN1` was “inactive”; that for `OCCN1CCN(CCCN2c3ccccc3Sc3ccc(Cl)cc32)CC1` was “inactive”.
The value for `O=C1NC2CCCCN2C12CCN(CCCN1c3ccccc3CCc3ccc(Cl)cc31)CC2` (stereo not given) was “inactive”; that for `O=C(Cl)c1c(Cl)cccc1Cl` was “inactive”; that for `CCc1ccc(C(c2ccc(CC)cc2)C(Cl)Cl)cc1` was “inactive and 27.3 µM (active)”.
The value for `COc1cc(C(C)=O)ccc1OCCCN1CCC(c2noc3cc(F)ccc23)CC1` was “inactive”.
Regarding `CC(C)c1nc(CN(C)C(=O)N[C@H](C(=O)N[C@@H](Cc2ccccc2)C[C@H](O)[C@H](Cc2ccccc2)NC(=O)OCc2cncs2)C(C)C)cs1`, the Potency result was “inactive”.
Consider `NCCCOCCOCCOCCCN`, for which the Potency entry was “inactive”.
The entry for `N#CCCOCCOCCC#N` is “inactive”.
The entry for `CC(=O)OCC(=O)[C@H]1CC[C@H]2[C@@H]3CCC4=CC(=O)CC[C@]4(C)[C@H]3CC[C@]12C` is “inactive”; for `CC(O)CN` (stereo not given) it is “inactive”; for `Nc1ccc(-c2ccc(F)cc2)cc1` it is “inactive”.
The entry for `CCN(Cc1cccc(S(=O)(=O)O)c1)c1ccc(C(=C2C=CC(=[N+](CC)Cc3cccc(S(=O)(=O)O)c3)C=C2)c2ccc(O)cc2S(=O)(=O)[O-])cc1` is “inactive”.
Consider `CCCCCCCCCCC[C@@H](C[C@@H]1OC(=O)[C@H]1CCCCCC)OC(=O)[C@H](CC(C)C)NC=O`, for which the Potency entry is “inactive”.
The entry for `CCCCC(=O)O[C@]1(C(=O)CO)[C@@H](C)C[C@H]2[C@@H]3CCC4=CC(=O)C=C[C@]4(C)[C@@]3(F)[C@@H](O)C[C@@]21C` is “inactive”; for `Cc1onc(-c2c(Cl)cccc2Cl)c1C(=O)Cl` it is “inactive”; for `CCC(C)(C)OC` it is “inactive”.
The entry for `O=C(O)CN1C(=O)c2cccc3cccc(c23)C1=O` is “inactive”; for `CCCc1ccc(OCC(=O)N2CCN(C(=O)COc3ccc(CCC)cc3OC)CC2)c(OC)c1` it is “inactive”.
The entry for `Cc1c(-c2cccnc2)c2ccccc2n1CCCCC(=O)O` is “inactive”; for `O=C(Cl)c1ccc(Cl)cc1Cl` it is “inactive”.
Take `CCN(CC)c1ccc(C(=C2C=CC(=[N+](CC)CC)C=C2)c2cc(S(=O)(=O)O)ccc2S(=O)(=O)[O-])cc1`: the Potency entry is “inactive”.
The entry for `C=C1CC[C@H]2C[C@@H]1C2(C)C` is “inactive”; for `Cc1onc(-c2ccccc2)c1-c1ccc(S(N)(=O)=O)cc1` it is “inactive”.
Regarding `CC(O)C1CCCCC1` (stereo not given), the Potency entry was “inactive”.
`CCCCC(CC)CN1CN(CC(CC)CCCC)CC(C)(N)C1` (stereo not given): the Potency result was “inactive”.
The value for `Cc1cccc(C)c1NC(=O)CN1CCN(CCCC(c2ccc(F)cc2)c2ccc(F)cc2)CC1` was “inactive”.
The figure for `CCOc1ccc2nc3cc(N)ccc3c(N)c2c1` is 29.8 µM (active); for `CCCCCCCCCOC(=O)CCCCC(=O)OCCCCCCC` it is “inactive”; for `C[C@]12CCC(=O)C=C1CC[C@H]1[C@@H]3CC[C@](O)(C(=O)CO)[C@@]3(C)C[C@H](O)[C@@]12F` it is “inactive”.

(Values after PubChem BioAssay (Tox21).)
